Data as given in PubChem BioAssay AID1159580 (chemical genetic matrix, 2015).
“And” between values parts separate entries of the source, which are not always exact repeats. Equal entries are not always repeated. Among all 5,500 compounds or so, about 2,000 (36%) were called active. Inconclusive results (about 18%) are left out. Cut-off read from the data, not from the text of the source: active = normalized growth mostly below about 0.91 (no sharp cut-off); inconclusive = no clear call, values can overlap the other calls; inactive = mostly above about 0.92. The list shows a part of the results.

Assay: chemical genetic growth profiling, strain panel (AID 1159580);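 note: tested at 20 µM; growth read once vehicle control cultures reached saturation at 30 °C; 1 = growth at the plate median or of vehicle wells; lower values mean less growth of the strain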
Conditions: S. cerevisiae deletion strains, growth OD

Measured: normalized growth

CC(C)(C)CC(C)(C)c1ccc(O)c(Cc2ccc(Cl)cc2Cl)c1
inactive: locus YAL021C, strain ccr4, active compounds read low 1 | locus YAL026C, strain drs2, active compounds read low 1.03 | locus YAL030W, strain snc1, active compounds read low 1.01 | locus YBL061C, strain skt5, active compounds read low 1.01 | locus YBR009C, strain hhf1, active compounds read low 0.995 | locus YBR021W, strain FUR4, active compounds read low 0.993 | locus YBR023C, strain chs3, active compounds read low 1.02 | locus YBR171W, strain sec66, active compounds read low 1.02 | locus YBR229C, strain ROT2, active compounds read low 1.01 | locus YBR231C, strain swc5, active compounds read low 1.01 | locus YBR279W, strain paf1, active compounds read low 1.02 | locus YCL011C, strain gbp2, active compounds read low 1.01 | locus YCL016C, strain dcc1, active compounds read low 1.01 | locus YCL029C, strain bik1, active compounds read low 1.02 | locus YCL061C, strain MRC1, active compounds read low 1.02 | locus YCL069W, strain vba3, active compounds read low 1.03 | locus YCR088W, strain abp1, active compounds read low 1.02 | locus YDL005C, strain med2, active compounds read low 1.03 | locus YDL035C, strain GPR1, active compounds read low 1.01 | locus YDL040C, strain nat1, active compounds read low 1 | locus YDL074C, strain BRE1, active compounds read low 1.01 | locus YDL101C, strain DUN1, active compounds read low 1 | locus YDL134C, strain PPH21, active compounds read low 1 | locus YDL185W, strain tfp1, active compounds read low 1.01 | locus YDL192W, strain arf1, active compounds read low 1.01 | locus YDR001C, strain nth1, active compounds read low 1.02 | locus YDR069C, strain doa4, active compounds read low 1.02 | locus YDR101C, strain arx1, active compounds read low 0.997 | locus YDR137W, strain rgp1, active compounds read low 1.03 | locus YDR159W, strain sac3, active compounds read low 1.02 | locus YDR162C, strain NBP2, active compounds read low 1 | locus YDR195W, strain ref2 1.08 | locus YDR297W, strain sur2, active compounds read low 1.01 | locus YDR318W, strain mcm21, active compounds read low 1.01 | locus YDR334W, strain swr1, active compounds read low 1.04 | locus YDR335W, strain msn5, active compounds read low 1.04 | locus YDR388W, active compounds read low 1.01 | locus YDR392W, strain spt3, active compounds read low 0.894 | locus YDR502C, strain sam2, active compounds read low 1.02 | locus YEL003W, strain gim4, active compounds read low 1.02 | locus YEL037C, strain rad23, active compounds read low 1.02 | locus YEL061C, strain CIN8 (second series), active compounds read low 1.03 | locus YEL061C, strain CIN8, active compounds read low 1 | locus YER015W, strain faa2, active compounds read low 1.01 | locus YER016W, strain bim1, active compounds read low 1.03 | locus YER110C, active compounds read low 1.02 | locus YER111C, strain swi4, active compounds read low 1.05 | locus YER155C, strain BEM2 (second series), active compounds read low 1.08 | locus YER155C, strain BEM2, active compounds read low 0.998 | locus YER167W, strain BCK2, active compounds read low 1 | locus YFR010W, strain ubp6, active compounds read low 1.02 | locus YGL078C, strain dbp3, active compounds read low 1.02 | locus YGL086W, strain mad1, active compounds read low 1.01 | locus YGL167C, strain pmr1, active compounds read low 1.02 | locus YGL173C, strain kem1, active compounds read low 1.02 | locus YGL227W, strain vid30, active compounds read low 1.02 | locus YGL240W, strain doc1, active compounds read low 1.03 | locus YGL248W, strain PDE1, active compounds read low 1 | locus YGL253W, strain hxk2, active compounds read low 1.03 | locus YGR078C, strain PAC10, active compounds read low 0.997 | locus YGR135W, strain pre9, active compounds read low 1.01 | locus YGR229C, strain SMI1, active compounds read low 0.992 | locus YGR252W, strain gcn5, active compounds read low 1.04 | locus YHR013C, strain ard1, active compounds read low 1.02 | locus YHR027C, strain rpn1, active compounds read low 1.02 | locus YHR030C, strain SLT2, active compounds read low 1 and 1.03 | locus YHR079C, strain IRE1 (second series), active compounds read low 1.01 | locus YHR079C, strain IRE1, active compounds read low 1.05 | locus YHR094C, strain hxt1, active compounds read low 1.01 | locus YHR129C, strain ARP1, active compounds read low 1.01 | locus YHR142W, strain chs7, active compounds read low 1.02 | locus YHR200W, strain rpn10, active compounds read low 1.01 | locus YIL066C, strain RNR3, active compounds read low 1.01 | locus YIL073C, strain SPO22, active compounds read low 1.04 | locus YIL125W, strain kgd1, active compounds read low 1.02 | locus YIR030C, strain dcg1, active compounds read low 1.02 | locus YJL092W, strain hpr5, active compounds read low 1.02 | locus YJL095W, strain BCK1 (second series), active compounds read low 1.01 | locus YJL095W, strain BCK1, active compounds read low 1.01 and 1.04 | locus YJL115W, strain asf1, active compounds read low 1.04 | locus YJL129C, strain trk1, active compounds read low 0.981 | locus YJL134W, strain LCB3, active compounds read low 1.01 | locus YJL154C, strain vps35, active compounds read low 1.02 | locus YJL164C, strain tpk1, active compounds read low 0.994 | locus YJL166W, strain qcr8, active compounds read low 1.02 | locus YJL168C, strain set2, active compounds read low 1.01 | locus YJL187C, strain SWE1 (second series), active compounds read low 1.01 | locus YJL187C, strain SWE1, active compounds read low 1.01 | locus YJR043C, strain POL32, active compounds read low 1.01 | locus YJR066W, strain TOR1, active compounds read low 0.925
